Experimental findings from the supplement of paper PMC3656093 are described below.

± gives the standard deviation of the averaged measurements. Whole data set: some 1,900 compounds, median “CD40L-induced NF-kB luciferase activity, plate-corrected, relative to DMSO (0) and IKK inhibitor VII (-100) controls” near 0.032, cut for the lowest 2% near -26. This excerpt belongs to a sample that is enriched for the lowest values.

This experiment has as its system BL2-NFkB-Luc. In words: CD40L-induced NF-kB luciferase activity, plate-corrected, relative to DMSO (0) and IKK inhibitor VII (-100) controls (% normalized activity); higher = more NF-kB reporter activity (less inhibition). Conditions: 9.4 µM; stimulus: tCD40L 64 ng/ml; 4.5 h. The procedure:
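BL2 B cells with a stable NF-kB response-element luciferase reporter (BL2-NFkB-Luc), 384-well. Cells were pre-incubated with compound at 9.4 uM for 1 h at 37 C, then stimulated with 64 ng/ml trimerized CD40L for 4.5 h; luciferase was read with Steady-Glo. Signal was normalised per plate in Genedata (median DMSO neutral control = 0, median IKK inhibitor VII at 50 uM = -100) with Assay Median plate-pattern correction; duplicate plates.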
Take `O=C(c1cc2cc(Br)ccc2o1)N1CCCC1`: the “CD40L-induced NF-kB luciferase activity” value was 38.77 ± 0.2. The figure for `COC(=O)c1ccc(COc2ccc3c(C)c(C)c(=O)oc3c2C)o1` is -0.554 ± 5; for `C=C(C)c1nc2cc(OC)c(OC)cc2c(=O)o1` it is -30.6 ± 9.3; for `CC(=O)O[C@H]1CSC[C@H]1NC(=O)c1ccccc1` it is 2.65 ± 7.7.

In the case of `COc1cc(C2CC(=O)NC3=C2C(=O)CC(C)(C)C3)ccc1O` (stereo not given), the “CD40L-induced NF-kB luciferase activity” value turned out to be 7.59 ± 2.5. The figure for `COc1ccc2[nH]c(=O)c(CN(C(=O)c3ccco3)C(C)C)cc2c1` is 0.241 ± 0.71; for `CC(C)Cc1ccc(C(C)C(=O)O)cc1` (stereo not given) it is 2.3 ± 5.

Consider `O=C(NCc1ccc(N2CCCC2=O)cc1)c1cccc(Cl)c1`, for which the “CD40L-induced NF-kB luciferase activity” value is 0.303 ± 1.9.

On to `COc1cc(OC)cc(C(C)=O)c1`, for which the “CD40L-induced NF-kB luciferase activity” value was -2.98 ± 1.2. The figure for `O=C(CCCN1C(=O)/C(=C\c2cccc(Br)c2)SC1=S)Nc1cccnc1` is -2.47 ± 4.1. For `CC(C)OC(=O)c1ccc(NC(=O)c2cncc(Br)c2)cc1`, the “CD40L-induced NF-kB luciferase activity” value turned out to be 4.22 ± 5. The figure for `COc1ccc(C2C(=O)c3ccccc3C2=O)cc1` is 0.868 ± 0.29; for `COc1ccccc1C1C(C#N)=C(N)Oc2c1oc(CO)cc2=O` (stereo not given) it is -1.31 ± 0.27. The figure for `OC(COCc1ccccc1)CN1CCN(Cc2ccc3c(c2)OCO3)CC1` (stereo not given) is -0.97 ± 0.41. With `O=C(NC(=S)N1CCCCC1)c1cccnc1` the figure was -3.04 ± 2.8. For `Cc1cccc(Nc2ncccc2C(=O)O)c1C`, the “CD40L-induced NF-kB luciferase activity” value is -3.873 ± 0.016.

Regarding `CCOCC(=O)Nc1nc2ccccc2s1`, the “CD40L-induced NF-kB luciferase activity” value was determined as 50.7 ± 10. Turning to `C[C@]12C=CC(=O)C=C1CCC1C3CC[C@](O)(C(=O)CO)[C@@]3(C)CC3OC312` (stereo not given in full), the “CD40L-induced NF-kB luciferase activity” value was -7.42 ± 5.5.

With `COc1ccc(/C=C/C(=O)NC(=S)NN2CCCCC2c2cccnc2)cc1` (stereo not given), the “CD40L-induced NF-kB luciferase activity” value stood at 1.59 ± 3.4.

Consider `O=C(CC1(O)C(=O)Nc2ccccc21)c1ccccc1O` (stereo not given), for which the “CD40L-induced NF-kB luciferase activity” value is 1.73 ± 4.3. As for `COc1cc2cc(C(=O)O)[nH]c2c(OC)c1OC`, the “CD40L-induced NF-kB luciferase activity” value is 1.43 ± 0.11. Turning to `Nc1cnn(C2OC(CO)C(O)C2O)c(=O)n1` (stereo not given), the “CD40L-induced NF-kB luciferase activity” value was 6.46 ± 4.2. The figure for `COc1ccc(C(=O)NCc2cccnc2)cc1` is -2.51 ± 0.59; for `CC(=O)C1=C(O)C(=O)N(CC(=O)O)C1c1ccccc1Cl` (stereo not given) it is 3.2 ± 3.2. With `C[C@]12CCC(=O)C=C1CC[C@@H]1[C@@H]2C(=O)C[C@@]2(C)[C@H]1CC[C@]2(O)C(=O)CO` the figure was -6.47 ± 2; with `CCCC(=O)O[C@]1(C(=O)COC(C)=O)CC[C@H]2[C@@H]3C[C@H](F)C4=CC(=O)C=C[C@]4(C)[C@@]3(F)[C@@H](O)C[C@@]21C`, -17.6 ± 1.6; with `CC1(C)O[C@@H]2C[C@H]3[C@@H]4CCC5=CC(=O)C=C[C@]5(C)[C@@]4(F)[C@@H](O)C[C@]3(C)[C@]2(C(=O)CO)O1`, -31.3 ± 5.1. With `CC(=O)OCC(=O)[C@@]1(O)[C@H](C)C[C@H]2[C@@H]3CCC4=CC(=O)C=C[C@]4(C)[C@@]3(F)[C@@H](O)C[C@@]21C` the figure was -27.6 ± 1. As to `CCCC(=O)O[C@]1(C(=O)CCl)[C@@H](C)C[C@H]2[C@@H]3CCC4=CC(=O)C=C[C@]4(C)[C@@]3(F)C(=O)C[C@@]21C`, the “CD40L-induced NF-kB luciferase activity” value was -27.9 ± 3.7. The figure for `CCC(=O)c1ccc(OCc2ccc(C(=O)OC)cc2)cc1` is 47.3 ± 2.2; for `CCOc1cc(C)cc2oc(=O)cc(-c3ccccc3)c12` it is 3.93 ± 4.9; for `O=C(O)c1ccc(C(=O)C(=O)c2ccccc2)cc1` it is -6.47 ± 15.

For the molecule `Cc1ccccc1-c1coc2cc(O)ccc2c1=O`, the “CD40L-induced NF-kB luciferase activity” value came out at 4.65 ± 2.2. The figure for `O=C1OC(c2ccc(O)cc2)(c2ccc(O)cc2)c2ccccc21` is 0.943 ± 1.8; for `Cc1ccc(C(=O)NCCNC(=O)c2ccccc2)cc1` it is -2.5 ± 3.9; for `CC1(C)Cc2ccccc2-c2nc(-c3ccccc3)oc(=O)c21` it is 2.15 ± 0.84.

Regarding `O=S(=O)(CCc1nc2ccccc2[nH]1)c1ccc(Cl)cc1`, the “CD40L-induced NF-kB luciferase activity” value was -12.2 ± 1.3. For the molecule `c1ccc(Nc2ccccn2)nc1`, the “CD40L-induced NF-kB luciferase activity” value came to 6.17 ± 1.9.

Take `COc1ccc2oc(=O)c(-c3nc(C)cs3)cc2c1`: the “CD40L-induced NF-kB luciferase activity” value turned out to be 82.6 ± 9.2. With `Cn1nc(-c2ccc(Cl)cc2)nc2c(=O)n(C)c(=O)nc1-2` the figure was -95.22 ± 0.55; with `COc1ccc2c(CCNC(=O)c3ccc([N+](=O)[O-])cc3)c[nH]c2c1`, -3.48 ± 6.8. With `COc1ccc(CN2CCC(=O)NC2=O)cc1` the figure was 4.64 ± 6; with `O=C1C(O)CC2c3ccccc3CC3(CCCC3)N12` (stereo not given), 2.45 ± 2.2. For the molecule `N#C/C(=C/c1ccccc1)C(=O)NCc1ccccc1`, the “CD40L-induced NF-kB luciferase activity” value came out at -1.8 ± 1.4. Regarding `O=C(NC1CCCCC1)c1cc2nc(-c3ccco3)cc(C(F)(F)F)n2n1`, the “CD40L-induced NF-kB luciferase activity” value is 1.55 ± 1.8.

Take `C/C=C/Cn1c(SC)nc2c1c(=O)[nH]c(=O)n2C`: the “CD40L-induced NF-kB luciferase activity” value was determined as -0.907 ± 1.9.

For `COc1cc2c(cc1OC)C1(CCCCC1)CN(C)C2`, the “CD40L-induced NF-kB luciferase activity” value was -4.22 ± 0.72. As to `O=C(/C=C/c1ccco1)Nc1ccccc1C(=O)O`, the “CD40L-induced NF-kB luciferase activity” value is 1.64 ± 1.8.

As for `COc1ccc(C2N3CC4(C)CN2CC(C)(C3)C4)cc1OC` (stereo not given), the “CD40L-induced NF-kB luciferase activity” value is -1.8 ± 1.9. With `CCOc1ccc2[nH]c3c(=O)n(CCc4ccc(OC)cc4)cnc3c2c1` the figure was -2.8 ± 3.9. With `COc1ccc2[nH]c(=O)c3c(c2c1)OC(C)(C)C=C3` the figure was -32.8 ± 0.38; with `OCC1(CCOc2ccccc2)CCN(CCCn2cccn2)CC1`, -3.68 ± 2.7. Take `CC(C(=O)O)c1ccc(N2Cc3ccccc3C2=O)cc1` (stereo not given): the “CD40L-induced NF-kB luciferase activity” value was -43.6 ± 2.8. With `COc1ccc(NC(=O)Nc2ccc(C(C)C)cc2)cc1` the figure was 13.4 ± 0.33; with `COC(=O)c1ccc(NC(=O)C23CCC(C)(C(=O)O2)C3(C)C)cc1` (stereo not given), -0.16 ± 13. With `CCc1cc(=O)oc2cc(OCc3nn[nH]n3)ccc12`, the “CD40L-induced NF-kB luciferase activity” value is -0.362 ± 2.4. `N/C(=N\OC(=O)c1cccc(Br)c1)c1ccncc1`: the “CD40L-induced NF-kB luciferase activity” value is 2.67 ± 0.79. In the case of `C[C@]12CCC(=O)C=C1CC[C@@H]1[C@@H]2[C@@H](O)C[C@@]2(C)[C@H]1CC[C@]2(O)C(=O)CO`, the “CD40L-induced NF-kB luciferase activity” value is -24.3 ± 5.5. `Cc1cccc(N2CCN(C(=S)c3ccccc3)CC2)c1`: the “CD40L-induced NF-kB luciferase activity” value is 6.51 ± 2.4.

As to `Nc1c(C(=O)c2ccccc2)oc2ccccc12`, the “CD40L-induced NF-kB luciferase activity” value came to 17.3 ± 8.5. The figure for `O=S(=O)(NCCCCCNS(=O)(=O)c1ccccc1)c1ccccc1` is -7.09 ± 9.8; for `Nc1nnc(CSCc2ccc(Cl)cc2Cl)s1` it is 11.4 ± 2.5; for `O=C(c1cccc2ccccc12)C1CCCN(C(=O)CCN2CCCO2)C1` (stereo not given) it is 2.54 ± 2. As to `O=C(/C=C/c1ccco1)N1CCN(c2ccccc2)CC1`, the “CD40L-induced NF-kB luciferase activity” value was 6.71 ± 0.18. With `Cc1ccccc1NC(=O)c1c(C)cc(=O)oc1C` the figure was -17.1 ± 22; with `CCc1cc2c(=O)c(-c3nc4ccccc4n3C)coc2c(CN2CCN(C)CC2)c1O`, -3.98 ± 2.5; with `CCOc1ccc(C(NC(C)=O)c2ccc(OC)c(OC)c2)cc1` (stereo not given), 4.36 ± 0.088. Consider `O=C(COc1ccc(F)cc1)OCCN1CCOCC1`, for which the “CD40L-induced NF-kB luciferase activity” value was 0.903 ± 1.5.

On to `CC(C)[C@H]1CN(C)CCN1Cc1cn(C)nc1-c1cccc(Cl)c1`, for which the “CD40L-induced NF-kB luciferase activity” value was 2.03 ± 0.42.

Regarding `CC(C(=O)O)c1ccc(-c2ccccc2)c(F)c1` (stereo not given), the “CD40L-induced NF-kB luciferase activity” value is 2.04 ± 0.53. With `COC(=O)CCC(=O)CN` the figure was -0.0616 ± 1.1.

As for `Nc1ccn([C@@H]2O[C@H](CO)[C@@H](O)[C@@H]2O)c(=O)n1`, the “CD40L-induced NF-kB luciferase activity” value was -30.5 ± 2.4. With `Cc1cccc(N2C(=O)C3C(c4ccccc4)OC4(C(=O)c5ccccc5C4=O)C3C2=O)c1` (stereo not given) the figure was -0.286 ± 0.72.

Consider `Cc1cc(C=NO)c(C)n1-c1ccc(Br)cc1`, for which the “CD40L-induced NF-kB luciferase activity” value is -0.84 ± 0.39. Turning to `COc1ccc(OCc2cccc(C(=O)NN)c2)cc1`, the “CD40L-induced NF-kB luciferase activity” value is -59.1 ± 2.2. For the molecule `COc1ccc2oc(C)c(C(N)=O)c2c1`, the “CD40L-induced NF-kB luciferase activity” value was 5.21 ± 2.3. The figure for `O=C(Nc1ccc(C(=O)NC2CCCCC2)cc1)c1cccnc1` is 0.625 ± 0.58; for `O=C(O)c1cc(-c2ccc3c(c2)OCO3)nc2ccc(Br)cc12` it is 9.08 ± 4. With `COc1ccc2c(c1)[nH]c1c(=O)n(Cc3ccccn3)cnc12` the figure was -0.0285 ± 6.5. In the case of `CCOC(=O)C(=O)N1CCN(c2ccccc2OC)CC1`, the “CD40L-induced NF-kB luciferase activity” value came out at -1.99 ± 1.9. With `COC(=O)c1[nH]c2ccc(C)cc2c1NC(=O)CN1CCc2cc(OC)c(OC)cc2C1` the figure was -5.22 ± 6.4; with `Cc1oc2ccc(OC(=O)c3cccs3)cc2c1C(=O)OC(C)C`, 6.48 ± 1.

Regarding `C[C@H]1C[C@H]2[C@@H]3CCC4=CC(=O)C=C[C@]4(C)[C@@]3(Cl)[C@@H](O)C[C@]2(C)[C@@]1(O)C(=O)CO`, the “CD40L-induced NF-kB luciferase activity” value was -25.6 ± 2.2.

Consider `O=C(NN=Cc1ccc([N+](=O)[O-])o1)c1ccc(O)cc1`, for which the “CD40L-induced NF-kB luciferase activity” value was -1.71 ± 0.97. On to `COc1cc(C(=O)NCCc2c[nH]c3ccccc23)ccc1OCc1c(C)noc1C`, for which the “CD40L-induced NF-kB luciferase activity” value was 2.18 ± 3.7.
